Measurements published in the supplement of paper PMC10849652.
The full data set covers some 7,900 targets. This sample favours those with a hit. About 0.6% of all pairs of compound and target were hits. Values without a mark were called inactive.

Experiments:
Assay in all cases: log2 fold change, soluble protein after heating vs DMSO (PISA); higher = thermal stabilisation; K562 cells, 10 uM, 30 min; active = over 0.2 and 3.5 SD of the protein, either way, in both replicates (recomputed)
[1] = compound: Cc1ccc(NC(=O)c2ccc(CN3CC[C@H](N(C)C)C3)c(C(F)(F)F)c2)cc1Nc1nccc(-c2cncnc2)n1 [bafetinib]
Outline: (§1)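 Aliquots of K562 cells (2×10^6 cells/mL) treated with 10 μM compound for 30 min were heated for 3 min over 48°C-58°C. After pooling and extraction in PBS with 0.5% NP-40 at 4°C, soluble protein from a 21,000xg, 90 min spin was quantified by TMTpro 16plex LC-MS/MS with channel sums equalised. Thermal stability is expressed against control samples, from duplicates, as a log2 fold change.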

[2] = compound: Cc1cccc(CC(=O)N2CCc3c2ccc(-c2cn(C)c4ncnc(N)c24)c3F)n1
Outline: as §1

[3] = compound: Cc1cn(-c2cc(NC(=O)c3ccc(C)c(Nc4nccc(-c5cccnc5)n4)c3)cc(C(F)(F)F)c2)cn1 [nilotinib]
Outline: as §1

[4] = compound: Cc1nc(Nc2n[nH]c3c2CN(C(=O)N[C@H](CN(C)C)c2ccccc2)C3(C)C)c2sccc2n1
Outline: as §1

[5] = compound: Cc1nc(Nc2ncc(C(=O)Nc3c(C)cccc3Cl)s2)cc(N2CCN(CCO)CC2)n1 [dasatinib]
Outline: as §1

[6] = compound: Cc1ncc(-c2ccnc(Nc3ccc(S(C)(=O)=O)cc3)n2)n1C(C)C
Outline: as §1

[7] = compound: Cn1cc(-c2ccc3c(c2)CCN3C(=O)Cc2cccc(C(F)(F)F)c2)c2c(N)ncnc21
Outline: as §1

[8] = compound: Cn1cc(-c2ccc3nnc(C(F)(F)c4ccc5ncccc5c4)n3n2)cn1
Outline: as §1

[9] = compound: Cn1cncc1[C@@](N)(c1ccc(Cl)cc1)c1ccc2c(c1)c(-c1cccc(Cl)c1)cc(=O)n2C [tipifarnib]
Outline: as §1

[10] = compound: FC(F)(F)c1ccc(/C=C/c2nc(COc3ccc(CCCCn4ccnn4)cc3)co2)cc1 [mubritinib]
Outline: as §1

[11] = compound: NC(=O)Nc1cc(-c2cccc(F)c2)sc1C(=O)N[C@H]1CCCNC1
Outline: as §1

[12] = compound: NC(=O)c1cnc(N[C@@H]2CCCC[C@@H]2N)nc1Nc1cccc(-n2nccn2)c1
Outline: as §1

[13] = compound: NC1(c2ccc(-c3nc4ccn5c(=O)[nH]nc5c4cc3-c3ccccc3)cc2)CCC1
Outline: as §1

[14] = compound: NCC(=O)Nc1ccc(-n2nc(C(F)(F)F)cc2-c2ccc3c(ccc4ccccc43)c2)cc1
Outline: as §1

[15] = compound: Nc1ccccc1NC(=O)c1ccc(CNC(=O)OCc2cccnc2)cc1 [entinostat]
Outline: as §1

[16] = compound: O=C(CCCCCCC(=O)Nc1ccccc1)NO [vorinostat]
Outline: as §1

[17] = compound: O=C(O)c1ccc2c(c1)nc(Nc1cccc(Cl)c1)c1ccncc12 [silmitasertib]
Outline: as §1

[18] = compound: O=C1NC(=O)C(c2cnc3ccccn23)=C1c1cn2c3c(cc(F)cc13)CN(C(=O)N1CCCCC1)CC2
Outline: as §1

[19] = compound: O=C(CCCCCCNC(=O)c1cnc(N(c2ccccc2)c2ccccc2Cl)nc1)NO [citarinostat]
Outline: as §1

[20] = compound: c1cc(OCCN2CCCCC2)cc(-c2n[nH]c3ccc(-c4nnc[nH]4)cc23)c1
Outline: as §1

POLR3D (UniProt P05423)
log2 fold change [1]: -0.052
log2 fold change [2]: 0.044
log2 fold change [3]: 0.023
log2 fold change [4]: -0.125
log2 fold change [5]: 1.17
log2 fold change [6]: 0.057
log2 fold change [7]: -0.082
log2 fold change [8]: 0.046
log2 fold change [9]: 0.018
log2 fold change [10]: -0.072
log2 fold change [11]: -0.061
log2 fold change [12]: 1.51 (active)
log2 fold change [13]: -0.115
log2 fold change [14]: -0.028
log2 fold change [15]: 0.03
log2 fold change [16]: 0.158
log2 fold change [17]: 0.078
log2 fold change [18]: 0.032

PMVK (UniProt Q15126)
log2 fold change [1]: 0.057
log2 fold change [2]: -0.203
log2 fold change [3]: -0.214
log2 fold change [4]: -0.064
log2 fold change [5]: -0.308
log2 fold change [6]: -0.139
log2 fold change [7]: -0.098
log2 fold change [10]: -0.025
log2 fold change [11]: -0.04
log2 fold change [12]: -0.001
log2 fold change [13]: -0.114
log2 fold change [14]: 0.29
log2 fold change [15]: -0.08
log2 fold change [16]: -0.134
log2 fold change [17]: 0.065
log2 fold change [18]: 0.048

RAB11FIP1 (UniProt Q6WKZ4)
Chain of UniProt Q6WKZ4 (Q6WKZ4 whole entry, looked up): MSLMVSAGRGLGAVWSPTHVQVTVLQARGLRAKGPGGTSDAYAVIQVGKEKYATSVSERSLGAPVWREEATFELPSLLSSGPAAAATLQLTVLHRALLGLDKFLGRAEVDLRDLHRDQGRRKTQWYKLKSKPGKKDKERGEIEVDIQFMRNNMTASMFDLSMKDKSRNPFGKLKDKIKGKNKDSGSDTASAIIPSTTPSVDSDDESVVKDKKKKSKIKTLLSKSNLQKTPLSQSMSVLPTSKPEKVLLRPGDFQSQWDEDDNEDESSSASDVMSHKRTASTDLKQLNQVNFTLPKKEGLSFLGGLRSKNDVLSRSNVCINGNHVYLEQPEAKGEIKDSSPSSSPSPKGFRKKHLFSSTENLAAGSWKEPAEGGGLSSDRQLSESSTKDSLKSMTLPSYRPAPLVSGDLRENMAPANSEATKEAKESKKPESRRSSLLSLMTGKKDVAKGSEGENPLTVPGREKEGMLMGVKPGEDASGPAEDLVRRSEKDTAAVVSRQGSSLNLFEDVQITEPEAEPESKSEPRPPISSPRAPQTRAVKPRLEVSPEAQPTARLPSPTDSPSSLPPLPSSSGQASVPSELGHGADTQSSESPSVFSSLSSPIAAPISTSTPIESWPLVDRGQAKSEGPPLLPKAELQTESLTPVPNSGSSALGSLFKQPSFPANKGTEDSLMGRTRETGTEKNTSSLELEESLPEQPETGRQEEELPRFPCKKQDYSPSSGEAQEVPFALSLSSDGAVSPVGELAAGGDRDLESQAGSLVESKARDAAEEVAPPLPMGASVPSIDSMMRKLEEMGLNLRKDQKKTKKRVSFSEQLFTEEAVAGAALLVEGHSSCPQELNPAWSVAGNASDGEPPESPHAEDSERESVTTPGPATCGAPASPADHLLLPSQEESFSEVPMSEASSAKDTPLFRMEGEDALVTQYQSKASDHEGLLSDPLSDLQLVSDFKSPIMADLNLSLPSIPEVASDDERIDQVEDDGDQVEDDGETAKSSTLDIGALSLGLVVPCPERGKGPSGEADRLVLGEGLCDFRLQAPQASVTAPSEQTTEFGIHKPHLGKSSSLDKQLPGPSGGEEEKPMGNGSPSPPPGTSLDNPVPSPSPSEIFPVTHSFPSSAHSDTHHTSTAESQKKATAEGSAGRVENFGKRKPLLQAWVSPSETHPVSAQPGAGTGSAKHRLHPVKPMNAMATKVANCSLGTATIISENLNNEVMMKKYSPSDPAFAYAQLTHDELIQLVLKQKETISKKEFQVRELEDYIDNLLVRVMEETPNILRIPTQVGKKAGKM
log2 fold change [1]: -0.042
log2 fold change [2]: 0.12
log2 fold change [3]: 0.049
log2 fold change [4]: -0.198
log2 fold change [5]: -0.037
log2 fold change [6]: -0.172
log2 fold change [7]: 0.008
log2 fold change [8]: 0
log2 fold change [9]: 0.003
log2 fold change [10]: 0.003
log2 fold change [11]: 0.019
log2 fold change [12]: -0.121
log2 fold change [13]: -0.086
log2 fold change [14]: -0.009
log2 fold change [15]: 0.041
log2 fold change [16]: 0.091
log2 fold change [19]: 0.065
log2 fold change [17]: 0.016
log2 fold change [18]: 0
log2 fold change [20]: -0.07

PTTG1IP (UniProt P53801)
Chain of UniProt P53801 (P53801 whole entry, looked up): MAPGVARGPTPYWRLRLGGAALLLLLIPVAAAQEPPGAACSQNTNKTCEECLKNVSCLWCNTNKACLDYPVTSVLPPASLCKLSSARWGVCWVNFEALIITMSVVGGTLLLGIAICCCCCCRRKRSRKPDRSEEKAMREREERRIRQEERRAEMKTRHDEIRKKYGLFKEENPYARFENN
log2 fold change [1]: -0.105
log2 fold change [2]: -0.053
log2 fold change [3]: -0.061
log2 fold change [4]: 0.054
log2 fold change [5]: -0.002
log2 fold change [6]: -0.099
log2 fold change [7]: 0.036
log2 fold change [9]: 0.036
log2 fold change [10]: -0.012
log2 fold change [11]: -0.033
log2 fold change [12]: 0.026
log2 fold change [13]: -0.222
log2 fold change [14]: 0.065
log2 fold change [15]: 0.12
log2 fold change [16]: -0.077
log2 fold change [19]: -0.017
log2 fold change [17]: 0.083
log2 fold change [18]: 0.017
log2 fold change [20]: 0.07

PRKCE (UniProt Q02156)
Chain of UniProt Q02156 (Q02156 whole entry, looked up): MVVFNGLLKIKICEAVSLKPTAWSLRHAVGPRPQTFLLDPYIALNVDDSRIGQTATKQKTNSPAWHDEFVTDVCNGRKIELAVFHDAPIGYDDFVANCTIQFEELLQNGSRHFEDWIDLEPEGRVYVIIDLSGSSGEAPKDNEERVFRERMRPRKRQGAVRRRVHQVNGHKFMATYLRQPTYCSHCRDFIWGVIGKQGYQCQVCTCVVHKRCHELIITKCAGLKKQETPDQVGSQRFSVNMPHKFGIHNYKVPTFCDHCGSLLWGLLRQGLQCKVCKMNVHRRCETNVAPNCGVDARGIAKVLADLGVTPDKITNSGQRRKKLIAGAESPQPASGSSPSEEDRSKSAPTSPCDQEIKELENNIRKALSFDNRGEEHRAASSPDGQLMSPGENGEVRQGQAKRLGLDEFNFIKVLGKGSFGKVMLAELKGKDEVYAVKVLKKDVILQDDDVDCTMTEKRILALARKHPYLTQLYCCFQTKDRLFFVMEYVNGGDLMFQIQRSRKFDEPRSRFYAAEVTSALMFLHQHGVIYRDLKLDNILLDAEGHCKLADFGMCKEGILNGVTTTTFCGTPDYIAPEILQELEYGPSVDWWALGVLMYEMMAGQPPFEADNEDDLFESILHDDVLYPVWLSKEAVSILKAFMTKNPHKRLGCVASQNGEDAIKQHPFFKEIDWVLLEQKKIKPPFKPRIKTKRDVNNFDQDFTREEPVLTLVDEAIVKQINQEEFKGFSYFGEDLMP
log2 fold change [1]: 0.001
log2 fold change [2]: 0.02
log2 fold change [3]: -0.024
log2 fold change [4]: -0.335 (active)
log2 fold change [5]: -0.118
log2 fold change [6]: 0.004
log2 fold change [7]: 0.051
log2 fold change [9]: -0.049
log2 fold change [10]: 0.052
log2 fold change [11]: -0.068
log2 fold change [12]: -0.084
log2 fold change [13]: -0.177
log2 fold change [14]: -0.078
log2 fold change [15]: 0.01
log2 fold change [16]: 0.107
log2 fold change [19]: -0.019
log2 fold change [17]: -0.016
log2 fold change [18]: -0.018
log2 fold change [20]: -0.055

POLR2E (UniProt P19388)
log2 fold change [1]: 0.055
log2 fold change [2]: -0.03
log2 fold change [3]: -0.007
log2 fold change [4]: 0.112
log2 fold change [5]: 0.025
log2 fold change [6]: 0.306
log2 fold change [7]: -0.056
log2 fold change [8]: 0.005
log2 fold change [9]: -0.088
log2 fold change [10]: 0.023
log2 fold change [12]: 0
log2 fold change [13]: -0.021
log2 fold change [14]: -0.02
log2 fold change [16]: -0.115
log2 fold change [19]: -0.001
log2 fold change [17]: 0.134
log2 fold change [18]: 0.117
log2 fold change [20]: -0.088

PDE6D (UniProt O43924)
Chain of UniProt O43924 (O43924 whole entry, looked up): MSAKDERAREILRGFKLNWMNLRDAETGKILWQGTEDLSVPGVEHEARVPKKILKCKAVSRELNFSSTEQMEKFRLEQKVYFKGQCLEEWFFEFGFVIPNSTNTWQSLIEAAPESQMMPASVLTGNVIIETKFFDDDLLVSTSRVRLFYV
log2 fold change [1]: 0.266
log2 fold change [2]: 0.169
log2 fold change [3]: 0.191
log2 fold change [4]: -0.238
log2 fold change [5]: 0.026
log2 fold change [6]: 0.011
log2 fold change [7]: 0.385
log2 fold change [10]: 0.565
log2 fold change [11]: 0.001
log2 fold change [12]: -0.113
log2 fold change [13]: 0.122
log2 fold change [14]: 0.025
log2 fold change [15]: 0.125
log2 fold change [16]: -0.007
log2 fold change [17]: 0.077
log2 fold change [18]: 0.009

PLCL1 (UniProt Q15111)
log2 fold change [1]: -0.045
log2 fold change [2]: 0.039
log2 fold change [3]: -0.06
log2 fold change [4]: -0.197
log2 fold change [6]: -0.324
log2 fold change [7]: -0.116
log2 fold change [8]: 0.028
log2 fold change [10]: -0.018
log2 fold change [11]: 0.05
log2 fold change [12]: -0.035
log2 fold change [13]: -0.069
log2 fold change [14]: -0.01
log2 fold change [15]: 0.043
log2 fold change [16]: -0.012
log2 fold change [19]: 0.02
log2 fold change [17]: -0.475
log2 fold change [18]: -0.854 (active)
log2 fold change [20]: 0.05

PPP1R12C (UniProt Q9BZL4)
log2 fold change [1]: -0.085
log2 fold change [2]: 0.612 (active)
log2 fold change [3]: 0.069
log2 fold change [4]: -0.26
log2 fold change [5]: -0.065
log2 fold change [6]: -0.213
log2 fold change [8]: -0.018
log2 fold change [9]: -0.219
log2 fold change [10]: -0.118
log2 fold change [11]: -0.151
log2 fold change [13]: -0.031
log2 fold change [14]: -0.022
log2 fold change [15]: 0.072
log2 fold change [16]: 0.487
log2 fold change [19]: -0.008
log2 fold change [17]: 0.122
log2 fold change [18]: -0.073
log2 fold change [20]: -0.278

PDSS2 (UniProt Q86YH6)
log2 fold change [1]: 0.077
log2 fold change [2]: 0.048
log2 fold change [3]: 0.029
log2 fold change [4]: 0.163
log2 fold change [5]: 0.06
log2 fold change [6]: -0.154
log2 fold change [7]: 0.052
log2 fold change [8]: 0.02
log2 fold change [9]: -0.095
log2 fold change [11]: -0.108
log2 fold change [12]: -0.015
log2 fold change [14]: 0.011
log2 fold change [15]: -0.009
log2 fold change [16]: 0.041
log2 fold change [19]: 0.018
log2 fold change [18]: 0.026
log2 fold change [20]: -0.029

PKM isoform 2 (UniProt P14618)
Chain of UniProt P14618 (P14618 whole entry, looked up): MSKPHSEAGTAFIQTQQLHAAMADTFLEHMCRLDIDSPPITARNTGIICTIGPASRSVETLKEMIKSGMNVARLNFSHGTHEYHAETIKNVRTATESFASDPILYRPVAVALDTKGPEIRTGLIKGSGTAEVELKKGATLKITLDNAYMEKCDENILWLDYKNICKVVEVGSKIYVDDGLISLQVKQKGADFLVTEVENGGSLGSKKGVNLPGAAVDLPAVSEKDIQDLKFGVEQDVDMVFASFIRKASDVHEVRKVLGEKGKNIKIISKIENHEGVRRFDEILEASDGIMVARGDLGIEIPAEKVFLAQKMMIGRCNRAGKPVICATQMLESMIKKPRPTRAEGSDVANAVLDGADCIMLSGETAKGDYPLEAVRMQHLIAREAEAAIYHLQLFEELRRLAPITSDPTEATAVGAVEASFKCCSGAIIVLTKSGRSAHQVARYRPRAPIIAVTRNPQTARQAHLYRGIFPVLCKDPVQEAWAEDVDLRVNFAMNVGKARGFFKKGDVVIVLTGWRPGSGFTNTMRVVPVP
log2 fold change [1]: -0.155
log2 fold change [2]: 0.029
log2 fold change [3]: 0.121
log2 fold change [4]: -0.104
log2 fold change [5]: -0.014
log2 fold change [6]: 0.198
log2 fold change [8]: 0.017
log2 fold change [9]: 0.209
log2 fold change [10]: 0.05
log2 fold change [11]: 0.123
log2 fold change [12]: 0.175
log2 fold change [13]: -0.063
log2 fold change [14]: 0.116
log2 fold change [15]: 0.05
log2 fold change [16]: -0.195
log2 fold change [19]: -0.075
log2 fold change [17]: -0.052
log2 fold change [18]: 0.043
log2 fold change [20]: -0.093

POM121 (UniProt Q96HA1)
Chain of UniProt Q96HA1 (Q96HA1 whole entry, looked up): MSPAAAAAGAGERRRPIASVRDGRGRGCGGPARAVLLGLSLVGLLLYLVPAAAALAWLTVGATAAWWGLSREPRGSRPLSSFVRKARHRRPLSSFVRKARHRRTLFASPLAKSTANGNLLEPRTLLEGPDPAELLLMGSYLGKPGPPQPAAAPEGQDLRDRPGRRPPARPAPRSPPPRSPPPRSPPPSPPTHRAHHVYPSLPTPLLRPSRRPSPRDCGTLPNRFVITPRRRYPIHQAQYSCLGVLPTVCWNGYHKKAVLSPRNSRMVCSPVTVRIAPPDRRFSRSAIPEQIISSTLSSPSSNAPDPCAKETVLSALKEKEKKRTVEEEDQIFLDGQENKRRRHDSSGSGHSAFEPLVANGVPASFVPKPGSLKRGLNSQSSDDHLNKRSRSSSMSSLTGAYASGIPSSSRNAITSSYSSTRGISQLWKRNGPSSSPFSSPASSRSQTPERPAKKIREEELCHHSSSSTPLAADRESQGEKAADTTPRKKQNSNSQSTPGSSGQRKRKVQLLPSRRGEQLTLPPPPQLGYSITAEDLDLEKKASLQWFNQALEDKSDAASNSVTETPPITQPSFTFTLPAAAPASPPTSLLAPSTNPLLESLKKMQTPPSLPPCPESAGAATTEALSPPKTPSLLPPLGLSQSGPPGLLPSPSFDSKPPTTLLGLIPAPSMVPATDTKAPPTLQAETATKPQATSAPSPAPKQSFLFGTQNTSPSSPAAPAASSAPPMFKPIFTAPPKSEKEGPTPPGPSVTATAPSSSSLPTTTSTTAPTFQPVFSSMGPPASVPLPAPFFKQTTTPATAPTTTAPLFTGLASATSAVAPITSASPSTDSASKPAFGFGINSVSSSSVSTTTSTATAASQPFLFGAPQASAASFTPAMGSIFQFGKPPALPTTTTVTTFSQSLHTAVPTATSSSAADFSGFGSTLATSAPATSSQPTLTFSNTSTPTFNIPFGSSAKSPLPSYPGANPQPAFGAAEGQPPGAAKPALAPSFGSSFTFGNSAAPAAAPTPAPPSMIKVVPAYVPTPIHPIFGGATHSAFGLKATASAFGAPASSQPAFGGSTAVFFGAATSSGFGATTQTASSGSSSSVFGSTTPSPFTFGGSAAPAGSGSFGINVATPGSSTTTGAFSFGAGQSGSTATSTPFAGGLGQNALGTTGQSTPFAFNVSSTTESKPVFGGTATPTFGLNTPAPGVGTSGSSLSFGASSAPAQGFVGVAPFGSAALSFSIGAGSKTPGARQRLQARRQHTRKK
log2 fold change [1]: -0.114
log2 fold change [2]: 0.012
log2 fold change [3]: 0.135
log2 fold change [4]: 0
log2 fold change [5]: -0.051
log2 fold change [6]: -0.177
log2 fold change [7]: -0.081
log2 fold change [8]: -0.063
log2 fold change [9]: 0.021
log2 fold change [11]: -0.015
log2 fold change [12]: -0.199
log2 fold change [14]: -0.083
log2 fold change [15]: 0.01
log2 fold change [16]: 0.055
log2 fold change [19]: 0.045
log2 fold change [18]: 0.05
log2 fold change [20]: -0.045

PRKCB isoform 2 (UniProt P05771)
Chain of UniProt P05771 (P05771 whole entry, looked up): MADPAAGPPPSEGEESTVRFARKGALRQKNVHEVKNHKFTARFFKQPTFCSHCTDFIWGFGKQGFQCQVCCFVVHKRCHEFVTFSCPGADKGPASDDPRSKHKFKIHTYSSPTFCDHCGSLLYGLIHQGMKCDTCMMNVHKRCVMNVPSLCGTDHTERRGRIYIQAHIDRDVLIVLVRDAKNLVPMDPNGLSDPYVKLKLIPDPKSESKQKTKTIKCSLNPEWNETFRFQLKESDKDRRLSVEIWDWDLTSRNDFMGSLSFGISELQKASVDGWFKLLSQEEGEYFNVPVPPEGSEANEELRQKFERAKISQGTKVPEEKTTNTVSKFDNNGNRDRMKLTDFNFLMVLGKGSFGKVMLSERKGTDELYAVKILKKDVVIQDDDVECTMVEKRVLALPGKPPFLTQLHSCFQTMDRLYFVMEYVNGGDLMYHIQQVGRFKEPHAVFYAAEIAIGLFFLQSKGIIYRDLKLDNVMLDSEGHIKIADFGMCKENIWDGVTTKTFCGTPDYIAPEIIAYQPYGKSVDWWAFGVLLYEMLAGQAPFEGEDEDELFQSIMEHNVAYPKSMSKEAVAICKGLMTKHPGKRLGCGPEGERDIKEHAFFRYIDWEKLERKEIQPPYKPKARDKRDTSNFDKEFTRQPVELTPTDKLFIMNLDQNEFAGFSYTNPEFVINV
log2 fold change [1]: -0.037
log2 fold change [2]: 0.025
log2 fold change [3]: -0.022
log2 fold change [4]: -0.3 (active)
log2 fold change [5]: -0.054
log2 fold change [6]: 0.034
log2 fold change [7]: 0.04
log2 fold change [8]: 0
log2 fold change [9]: -0.051
log2 fold change [10]: 0.054
log2 fold change [11]: -0.052
log2 fold change [12]: -0.037
log2 fold change [13]: -0.118
log2 fold change [14]: -0.058
log2 fold change [15]: 0.045
log2 fold change [16]: 0.02
log2 fold change [19]: 0.041
log2 fold change [17]: 0.032
log2 fold change [18]: -0.051
log2 fold change [20]: 0.02

PATL1 (UniProt Q86TB9)
log2 fold change [1]: -0.007
log2 fold change [2]: 0.034
log2 fold change [5]: -0.032
log2 fold change [7]: 0.08
log2 fold change [8]: -0.013
log2 fold change [9]: 0.039
log2 fold change [10]: -0.04
log2 fold change [11]: 0.054
log2 fold change [12]: -0.213
log2 fold change [13]: -0.047
log2 fold change [14]: -0.025
log2 fold change [15]: 0.052
log2 fold change [16]: 0.106
log2 fold change [19]: 0.02
log2 fold change [17]: 0.04
log2 fold change [18]: 0.069
log2 fold change [20]: -0.093

PSMB9 (UniProt P28065)
Chain of UniProt P28065 (P28065 whole entry, looked up): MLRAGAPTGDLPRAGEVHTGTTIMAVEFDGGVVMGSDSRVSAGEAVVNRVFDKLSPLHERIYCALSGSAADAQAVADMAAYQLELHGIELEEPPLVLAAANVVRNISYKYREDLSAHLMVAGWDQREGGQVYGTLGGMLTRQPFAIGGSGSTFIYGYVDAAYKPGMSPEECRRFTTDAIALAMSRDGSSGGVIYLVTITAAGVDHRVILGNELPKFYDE
log2 fold change [1]: -0.22
log2 fold change [2]: -0.122
log2 fold change [7]: 0.054
log2 fold change [9]: 0.03
log2 fold change [11]: -0.122
log2 fold change [12]: -0.102
log2 fold change [14]: 0.029
log2 fold change [15]: -0.118
log2 fold change [16]: 0.086
log2 fold change [19]: -0.028
log2 fold change [18]: -0.061
log2 fold change [20]: 0
